Data: the supplement of paper PMC12669032
Unmarked numbers belong to inactive results.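 Rule for the calls: active = AUC reduced over 20% with Padj below 0.05 in at least 2 of 3 replicates; inactive = otherwise.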

What was measured:
Assay in all cases: growth AUC relative to DMSO control (median of replicates) (fraction); higher = more growth (less inhibition), active = hit call of the paper
Conditions in all cases: 20 µM; 24 h
[1] = test system: Coprococcus comes
Procedure, shortened: (§1)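 Starting at OD600 0.05, gut bacterial monocultures in mGAM were grown anaerobically at 37 °C with 20 µM compound (1% DMSO) under pierced gas-permeable seals. OD600 was read every hour for 24 h, and the lowest OD of each curve was set to 0. Area under the growth curve was normalised to the plate median of solvent-only wells, or to row and column medians on the industrial chemical plate, and the median of three biological replicates grown on separate days is given.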

[2] = test system: Escherichia coli ED1a
Procedure, shortened: as §1

[3] = test system: Escherichia coli IAI1
Procedure, shortened: as §1

[4] = test system: Eubacterium rectale
Procedure, shortened: as §1

[5] = test system: Fusobacterium nucleatum subsp. animalis
Procedure, shortened: as §1

[6] = test system: Lactobacillus gasseri
Procedure, shortened: as §1

[7] = test system: Lactobacillus paracasei
Procedure, shortened: as §1

[8] = test system: Odoribacter splanchnicus
Procedure, shortened: as §1

[9] = test system: Parabacteroides distasonis
Procedure, shortened: as §1

[10] = test system: Parabacteroides merdae
Procedure, shortened: as §1

COCC(=O)N(c1c(C)cccc1C)[C@@H](C)C(=O)OC
growth AUC [1]: 1.04
growth AUC [2]: 1.01
growth AUC [3]: 1
growth AUC [4]: 1.09
growth AUC [5]: 1.1
growth AUC [6]: 0.893
growth AUC [7]: 1.01
growth AUC [8]: 0.996
growth AUC [9]: 0.796
growth AUC [10]: 0.996

COP(=O)(OC)SCn1c(=O)oc2cc(Cl)cnc21
growth AUC [1]: 1.11
growth AUC [2]: 1.01
growth AUC [3]: 1
growth AUC [4]: 0.986
growth AUC [5]: 0.983
growth AUC [6]: 1.08
growth AUC [7]: 1.05
growth AUC [8]: 1
growth AUC [9]: 1.08
growth AUC [10]: 1

CC1(C)C(C=C(Cl)Cl)[C@@H]1C(=O)O[C@@H](C#N)c1ccc(F)c(Oc2ccccc2)c1 (stereo not given in full)
growth AUC [1]: 0.984
growth AUC [2]: 0.956
growth AUC [3]: 1
growth AUC [4]: 1
growth AUC [5]: 0.878
growth AUC [6]: 0.823
growth AUC [7]: 0.99
growth AUC [8]: 1.01
growth AUC [9]: 1.03
growth AUC [10]: 0.991

CCC(C)(C)c1ccc(O)cc1
growth AUC [1]: 1.03
growth AUC [2]: 0.978
growth AUC [3]: 0.985
growth AUC [4]: 0.953
growth AUC [5]: 1
growth AUC [6]: 0.957
growth AUC [7]: 0.999
growth AUC [8]: 1.08
growth AUC [9]: 1.03
growth AUC [10]: 1.01

O=C(O)CNCP(=O)(O)O
growth AUC [1]: 1
growth AUC [2]: 1
growth AUC [3]: 1
growth AUC [4]: 1.01
growth AUC [5]: 1.08
growth AUC [6]: 1.04
growth AUC [7]: 0.949
growth AUC [8]: 1.08
growth AUC [9]: 1.01
growth AUC [10]: 1.04

Cc1cc(OC(=O)N(C)C)nn1C(=O)N(C)C
growth AUC [1]: 1.03
growth AUC [2]: 0.996
growth AUC [3]: 0.971
growth AUC [4]: 1.01
growth AUC [5]: 1.03
growth AUC [6]: 0.992
growth AUC [7]: 0.963
growth AUC [8]: 0.935
growth AUC [9]: 1.11
growth AUC [10]: 0.966

COP(=S)(OC)Oc1ccc(C#N)cc1
growth AUC [1]: 1.04
growth AUC [2]: 1.04
growth AUC [3]: 1.02
growth AUC [4]: 1.11
growth AUC [5]: 1.04
growth AUC [6]: 1.03
growth AUC [7]: 1
growth AUC [8]: 1.02
growth AUC [9]: 1.07
growth AUC [10]: 1

COP(=S)(NC(C)C)Oc1ccccc1C(=O)OC(C)C (stereo not given)
growth AUC [1]: 1.03
growth AUC [2]: 1.02
growth AUC [3]: 0.988
growth AUC [4]: 0.92
growth AUC [5]: 1.08
growth AUC [6]: 0.984
growth AUC [7]: 0.962
growth AUC [8]: 1.07
growth AUC [9]: 0.53 (active)
growth AUC [10]: 0.931

CNC(=O)Oc1cc(C)c(N(C)C)c(C)c1
growth AUC [1]: 1.01
growth AUC [2]: 0.982
growth AUC [3]: 0.978
growth AUC [4]: 1
growth AUC [5]: 0.952
growth AUC [6]: 0.998
growth AUC [7]: 0.953
growth AUC [8]: 1.08
growth AUC [9]: 0.988
growth AUC [10]: 0.997

ClC1=C(Cl)[C@]2(Cl)[C@@H]3[C@@H]4C[C@@H]([C@H]5O[C@@H]45)[C@@H]3[C@@]1(Cl)C2(Cl)Cl
growth AUC [1]: 0.95
growth AUC [2]: 0.977
growth AUC [3]: 0.996
growth AUC [4]: 0.999
growth AUC [5]: 0.881
growth AUC [6]: 0.999
growth AUC [7]: 0.959
growth AUC [8]: 0.899
growth AUC [9]: 1.05
growth AUC [10]: 0.932

COc1ccc(/C(=C/C(=O)N2CCOCC2)c2ccc(F)cc2)cc1OC
growth AUC [1]: 1.02
growth AUC [2]: 0.974
growth AUC [3]: 1.01
growth AUC [4]: 0.966
growth AUC [5]: 0.955
growth AUC [6]: 0.971
growth AUC [7]: 0.976
growth AUC [8]: 1.06
growth AUC [9]: 1.01
growth AUC [10]: 1.02

CNC(=S)S
growth AUC [1]: 1.03
growth AUC [2]: 1.02
growth AUC [3]: 1.02
growth AUC [4]: 1.03
growth AUC [5]: 1.08
growth AUC [6]: 1.02
growth AUC [7]: 1.1
growth AUC [8]: 1.05
growth AUC [9]: 1.03
growth AUC [10]: 1.05

CC(=O)CC(c1ccco1)c1c(O)c2ccccc2oc1=O (stereo not given)
growth AUC [1]: 1.01
growth AUC [2]: 0.994
growth AUC [3]: 0.987
growth AUC [4]: 0.985
growth AUC [5]: 0.986
growth AUC [6]: 1.03
growth AUC [7]: 1.05
growth AUC [8]: 0.978
growth AUC [9]: 0.958
growth AUC [10]: 1.01

CO/N=C(/C(=O)OC)c1ccccc1COc1ccccc1C
growth AUC [1]: 0.996
growth AUC [2]: 0.955
growth AUC [3]: 0.993
growth AUC [4]: 0.939
growth AUC [5]: 1.02
growth AUC [6]: 1.01
growth AUC [7]: 0.881
growth AUC [8]: 0.92
growth AUC [9]: 0.944
growth AUC [10]: 0.927

O=C1C=CC(=O)C=C1
growth AUC [1]: 1.02
growth AUC [2]: 1.01
growth AUC [3]: 1.01
growth AUC [4]: 0.986
growth AUC [5]: 0.983
growth AUC [6]: 1.04
growth AUC [7]: 1
growth AUC [8]: 0.975
growth AUC [9]: 1.03
growth AUC [10]: 1.01

CO/N=C(/C1=NOCCO1)c1ccccc1Oc1ncnc(Oc2ccccc2Cl)c1F
growth AUC [1]: 0.962
growth AUC [2]: 0.967
growth AUC [3]: 1.03
growth AUC [4]: 0.963
growth AUC [5]: 0.978
growth AUC [6]: 0.992
growth AUC [7]: 1
growth AUC [8]: 0.974
growth AUC [9]: 0.678 (active)
growth AUC [10]: 0.892

COc1cc(OC)nc(NC(=O)NS(=O)(=O)c2cc(NC=O)ccc2C(=O)N(C)C)n1
growth AUC [1]: 0.993
growth AUC [2]: 0.996
growth AUC [3]: 1.01
growth AUC [4]: 0.998
growth AUC [5]: 1.06
growth AUC [6]: 0.902
growth AUC [7]: 1.05
growth AUC [8]: 1.01
growth AUC [9]: 0.977
growth AUC [10]: 0.951

COC(=O)c1ccccc1S(=O)(=O)NC(=O)Nc1nc(C)cc(C)n1
growth AUC [1]: 1
growth AUC [2]: 0.993
growth AUC [3]: 0.985
growth AUC [4]: 1.07
growth AUC [5]: 1
growth AUC [6]: 0.94
growth AUC [7]: 0.948
growth AUC [8]: 1.07
growth AUC [9]: 1.04
growth AUC [10]: 0.987

ClC1=C(Cl)C2(Cl)C3COCC3C1(Cl)C2(Cl)Cl (stereo not given)
growth AUC [1]: 0.912
growth AUC [2]: 1
growth AUC [3]: 1.03
growth AUC [4]: 0.992
growth AUC [5]: 1.12
growth AUC [6]: 1.01
growth AUC [7]: 0.94
growth AUC [8]: 0.99
growth AUC [9]: 0.987
growth AUC [10]: 1.02

CCOP(=S)(OCC)SCSC(C)(C)C
growth AUC [1]: 0.996
growth AUC [2]: 1
growth AUC [3]: 1.01
growth AUC [4]: 1.22
growth AUC [5]: 0.902
growth AUC [6]: 0.909
growth AUC [7]: 1.03
growth AUC [8]: 1.06
growth AUC [9]: 0.955
growth AUC [10]: 1

c1ccc2c(c1)ccc1c3ccccc3sc21
growth AUC [1]: 0.965
growth AUC [2]: 0.988
growth AUC [3]: 1
growth AUC [4]: 0.942
growth AUC [5]: 1.01
growth AUC [6]: 0.974
growth AUC [7]: 1.03
growth AUC [8]: 0.984
growth AUC [9]: 1.1
growth AUC [10]: 1

CC(C)N1C(=O)N(c2ccccc2)CSC1=NC(C)(C)C
growth AUC [1]: 0.943
growth AUC [2]: 0.967
growth AUC [3]: 1.02
growth AUC [4]: 0.956
growth AUC [5]: 0.966
growth AUC [6]: 0.963
growth AUC [7]: 1.03
growth AUC [8]: 1.02
growth AUC [9]: 0.946
growth AUC [10]: 0.997

CCCCC(O)(Cn1cncn1)c1ccc(Cl)cc1Cl (stereo not given)
growth AUC [1]: 0.946
growth AUC [2]: 0.987
growth AUC [3]: 0.996
growth AUC [4]: 0.783 (active)
growth AUC [5]: 1.04
growth AUC [6]: 0.952
growth AUC [7]: 0.936
growth AUC [8]: 0.894
growth AUC [9]: 1.01
growth AUC [10]: 0.931

COCc1c(F)c(F)c(COC(=O)C2C(C=C(C)C)C2(C)C)c(F)c1F (stereo not given)
growth AUC [1]: 0.979
growth AUC [2]: 1.01
growth AUC [3]: 1.02
growth AUC [4]: 0.906
growth AUC [5]: 1.04
growth AUC [6]: 0.873
growth AUC [7]: 0.978
growth AUC [8]: 1.05
growth AUC [9]: 1.03
growth AUC [10]: 1.02

CC(C)(C)[C@@H](O)[C@H](Oc1ccc(Cl)cc1)n1cncn1
growth AUC [1]: 0.974
growth AUC [2]: 0.977
growth AUC [3]: 0.999
growth AUC [4]: 1.08
growth AUC [5]: 1.05
growth AUC [6]: 1.08
growth AUC [7]: 1.09
growth AUC [8]: 0.833
growth AUC [9]: 0.972
growth AUC [10]: 1.01

NCCO.O=C(O)c1nc(Cl)ccc1Cl
growth AUC [1]: 1.05
growth AUC [2]: 1.01
growth AUC [3]: 1.01
growth AUC [4]: 0.912
growth AUC [5]: 1.04
growth AUC [6]: 0.979
growth AUC [7]: 1.02
growth AUC [8]: 1.02
growth AUC [9]: 1.02
growth AUC [10]: 1.01

Nc1nc(N)nc(Cl)n1
growth AUC [1]: 1.02
growth AUC [2]: 1.04
growth AUC [3]: 1.01
growth AUC [4]: 0.971
growth AUC [5]: 1.08
growth AUC [6]: 1.02
growth AUC [7]: 0.991
growth AUC [8]: 1
growth AUC [9]: 1.01
growth AUC [10]: 1.02

CC(C)C(C(=O)OC(C#N)c1cccc(Oc2ccccc2)c1)c1ccc(Cl)cc1 (stereo not given)
growth AUC [1]: 1
growth AUC [2]: 1.01
growth AUC [3]: 0.963
growth AUC [4]: 0.901
growth AUC [5]: 1.02
growth AUC [6]: 0.9
growth AUC [7]: 1.11
growth AUC [8]: 0.893
growth AUC [9]: 1.01
growth AUC [10]: 0.974
